# Laboratory results taken from the supplement of paper PMC8285479.
# Counter-ions that a name gives are not always drawn. ± gives the standard deviation of the averaged measurements. The full ranking holds about 1,900 compounds; the median of “normalised cell viability (NPI; 0 = phenylarsine oxide control, 1 = DMSO control)” is about 1, and the lowest 2% start at about 0.039. Shown is part of a subset that was picked to be rich in the lowest values.
# Test system: NCI-H1944
# Test: normalised cell viability (NPI; 0 = phenylarsine oxide control, 1 = DMSO control) (fraction of DMSO control); NCI-H1944 is a non-small cell lung cancer line; higher = more viable cells (less compound toxicity)
# Details: 6 days
# [1] = glucocorticoid arm: hydrocortisone 2.75 uM co-treatment, compound 1 µM
# [2] = glucocorticoid arm: hydrocortisone 2.75 uM co-treatment, compound 5 µM
# [3] = glucocorticoid arm: hydrocortisone 2.75 uM pre-treated 2 days and continued, compound 1 µM
# [4] = glucocorticoid arm: hydrocortisone 2.75 uM pre-treated 2 days and continued, compound 5 µM
# [5] = glucocorticoid arm: vehicle, compound 1 µM
# [6] = glucocorticoid arm: vehicle, compound 5 µM
# 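Also: CTB read-out in 384-well plates, triplicate wells, NPI normalised per plate against 1 µM phenylarsine oxide (0) and 0.1% DMSO (1) controls.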
structure (smiles),measurement,setting,value
Cc1ccccc1/C=C/C1=NCCN1 [Metrazoline oxalate],normalised cell viability,[1],0.9993 ± 0.0011
same,normalised cell viability,[2],1.002 ± 0.0072
same,normalised cell viability,[3],1.01
same,normalised cell viability,[4],0.987 ± 0.017
same,normalised cell viability,[5],0.995 ± 0.007
same,normalised cell viability,[6],1.002 ± 0.0076
CN(N=O)C(=O)N[C@@H]1[C@@H](O)[C@H](O)[C@@H](CO)O[C@@H]1O [Streptozocin],normalised cell viability,[1],1 ± 0.014
same,normalised cell viability,[2],1.03 ± 0.015
same,normalised cell viability,[3],1.001 ± 0.0081
same,normalised cell viability,[4],1.04 ± 0.01
same,normalised cell viability,[5],0.9943 ± 0.0051
same,normalised cell viability,[6],1
CC(C)[C@H]1c2ccc(F)cc2CC[C@@]1(CCN(C)CCCc1nc2ccccc2[nH]1)OC(=O)C1CC1,normalised cell viability,[1],0.9943 ± 0.0051
same,normalised cell viability,[2],-0.000718 ± 0.00075
same,normalised cell viability,[3],1.013 ± 0.0058
same,normalised cell viability,[4],1.08 ± 0.035
same,normalised cell viability,[5],0.989 ± 0.0095
same,normalised cell viability,[6],-6.33e-05 ± 0.0017
COCC(=O)O[C@]1(CCN(C)CCCc2nc3ccccc3[nH]2)CCc2cc(F)ccc2[C@@H]1C(C)C [Mibefradil dihydrochloride],normalised cell viability,[1],0.977 ± 0.011
same,normalised cell viability,[2],0.0303 ± 0.012
same,normalised cell viability,[3],1 ± 0.015
same,normalised cell viability,[4],0.827 ± 0.24
same,normalised cell viability,[5],0.9887 ± 0.0031
same,normalised cell viability,[6],0.00844 ± 0.014
CCOc1ccc(Cc2cc([C@@H]3O[C@H](CO)[C@@H](O)[C@H](O)[C@H]3O)ccc2Cl)cc1 [Dapagliflozin],normalised cell viability,[1],1.01 ± 0.016
same,normalised cell viability,[2],1.02 ± 0.026
same,normalised cell viability,[3],1.02 ± 0.015
same,normalised cell viability,[4],1.04 ± 0.017
same,normalised cell viability,[5],1.001 ± 0.0081
same,normalised cell viability,[6],1 ± 0.011
CNC(=O)[C@H]1O[C@@H](n2cnc3c(N)ncnc32)[C@H](O)[C@@H]1O [5'-N-Methyl carboxamidoadenosine],normalised cell viability,[1],0.982 ± 0.02
same,normalised cell viability,[2],0.972 ± 0.015
same,normalised cell viability,[3],0.988 ± 0.013
same,normalised cell viability,[4],0.961 ± 0.0028
same,normalised cell viability,[5],0.9893 ± 0.0078
same,normalised cell viability,[6],0.976 ± 0.0053
O=C(O)/C(=C\c1c(C(=O)O)[nH]c2cc(Cl)cc(Cl)c12)c1ccccc1,normalised cell viability,[1],1.02 ± 0.015
same,normalised cell viability,[2],1.06 ± 0.017
same,normalised cell viability,[3],1.017 ± 0.0058
same,normalised cell viability,[4],1.08 ± 0.081
same,normalised cell viability,[5],0.995 ± 0.002
same,normalised cell viability,[6],1.013 ± 0.0058
C/C=C1\NC(=O)[C@H]2CSSCC/C=C/[C@H](CC(=O)N[C@H](C(C)C)C(=O)N2)OC(=O)[C@H](C(C)C)NC1=O [Romidepsin],normalised cell viability,[1],1.005 ± 0.0092
same,normalised cell viability,[2],1.02 ± 0.011
same,normalised cell viability,[3],1.007 ± 0.0058
same,normalised cell viability,[4],1.02 ± 0.015
same,normalised cell viability,[5],0.9903 ± 0.0045
same,normalised cell viability,[6],0.979 ± 0.019
C/C=C1\NC(=O)[C@H]2CSSCC/C=C/[C@H](CC(=O)N[C@H](C(C)C)C(=O)N2)OC(=O)[C@H](C(C)C)NC1=O [Depsipeptide],normalised cell viability,[1],6.37e-05 ± 0.001
same,normalised cell viability,[2],1.05 ± 0.02
same,normalised cell viability,[3],0.00143 ± 0.00036
same,normalised cell viability,[4],1.027 ± 0.0058
same,normalised cell viability,[5],0.00028 ± 0.00044
same,normalised cell viability,[6],1.01
"C/C=C1\NC(=O)[C@H]2CSSCC/C=C/[C@H](CC(=O)N[C@H](C(C)C)C(=O)N2)OC(=O)[C@H](C(C)C)NC1=O [Romidepsin (FK228, Depsipeptide)]",normalised cell viability,[1],0.00704 ± 0.0021
same,normalised cell viability,[2],0.000455 ± 0.00053
same,normalised cell viability,[3],0.00593 ± 0.0021
same,normalised cell viability,[4],0.000393 ± 0.00068
same,normalised cell viability,[5],0.00559 ± 0.0012
same,normalised cell viability,[6],2.1e-05 ± 0.00023
O=C(O)C1CCCNC1 (racemic) [(±)-Nipecotic acid],normalised cell viability,[1],0.9947 ± 0.005
same,normalised cell viability,[2],1.01 ± 0.014
same,normalised cell viability,[3],1.02 ± 0.059
same,normalised cell viability,[4],1.02 ± 0.021
same,normalised cell viability,[5],1 ± 0.01
same,normalised cell viability,[6],1.013 ± 0.0058
CN(C)CCSSCCNC(=O)C1CCN(C(=O)CSc2ccc(Cl)cc2)CC1,normalised cell viability,[1],1.01 ± 0.01
same,normalised cell viability,[2],1.04 ± 0.015
same,normalised cell viability,[3],1.027 ± 0.0058
same,normalised cell viability,[4],1.05 ± 0.01
same,normalised cell viability,[5],0.9967 ± 0.0035
same,normalised cell viability,[6],0.9967 ± 0.0042
N[C@@H](Cc1c[nH]cn1)C(=O)O [L-Histidine hydrochloride],normalised cell viability,[1],1.017 ± 0.0058
same,normalised cell viability,[2],0.996 ± 0.012
same,normalised cell viability,[3],1 ± 0.014
same,normalised cell viability,[4],1.02 ± 0.01
same,normalised cell viability,[5],0.9973 ± 0.0038
same,normalised cell viability,[6],0.9973 ± 0.0046
"O=C(O)c1ccnc(C(=O)O)c1 [2,4-Pyridinedicarboxylic Acid]",normalised cell viability,[1],1 ± 0.022
same,normalised cell viability,[2],0.999 ± 0.045
same,normalised cell viability,[3],0.996 ± 0.021
same,normalised cell viability,[4],1.01 ± 0.024
same,normalised cell viability,[5],0.996 ± 0.015
same,normalised cell viability,[6],0.999 ± 0.015
CN=c1nc(-c2ccccc2)n(-c2ccccc2)s1,normalised cell viability,[1],1.003 ± 0.0058
same,normalised cell viability,[2],1.04 ± 0.031
same,normalised cell viability,[3],0.832 ± 0.33
same,normalised cell viability,[4],1.02 ± 0.01
same,normalised cell viability,[5],1.01
same,normalised cell viability,[6],1.017 ± 0.0058
O=C1Nc2ccc(I)cc2C1=Cc1cc(Br)c(O)c(Br)c1,normalised cell viability,[1],1.047 ± 0.0058
same,normalised cell viability,[2],1.113 ± 0.0058
same,normalised cell viability,[3],1.04 ± 0.01
same,normalised cell viability,[4],1.08 ± 0.021
same,normalised cell viability,[5],1.02 ± 0.01
same,normalised cell viability,[6],1.043 ± 0.0058
Cc1nc(N=Nc2cc([N+](=O)[O-])ccc2Cl)c(COP(=O)(O)O)c(C=O)c1O [MRS 2211 sodium salt hydrate],normalised cell viability,[1],1.003 ± 0.0061
same,normalised cell viability,[2],1.023 ± 0.0058
same,normalised cell viability,[3],0.9933 ± 0.0099
same,normalised cell viability,[4],0.995 ± 0.036
same,normalised cell viability,[5],1.01 ± 0.013
same,normalised cell viability,[6],1.006 ± 0.0075
Cc1c2oc3c(C)ccc(C(=O)N[C@@H]4C(=O)N[C@H](C(C)C)C(=O)N5CCC[C@H]5C(=O)N(C)CC(=O)N(C)[C@@H](C(C)C)C(=O)O[C@@H]4C)c3nc-2c(C(=O)N[C@@H]2C(=O)N[C@H](C(C)C)C(=O)N3CCC[C@H]3C(=O)N(C)CC(=O)N(C)[C@@H](C(C)C)C(=O)O[C@@H]2C)c(N)c1=O [Dactinomycin],normalised cell viability,[1],0.0161 ± 0.0015
same,normalised cell viability,[2],0.0688 ± 0.0039
same,normalised cell viability,[3],0.0397 ± 0.0056
same,normalised cell viability,[4],0.183 ± 0.016
same,normalised cell viability,[5],0.0046 ± 0.00021
same,normalised cell viability,[6],0.0187 ± 0.0011
COc1cc2c(cc1OC)-c1c/c(=N\c3c(C)cc(C)cc3C)n(C)c(=O)n1CC2 [Trequinsin hydrochloride],normalised cell viability,[1],1.03 ± 0.015
same,normalised cell viability,[2],1.02 ± 0.022
same,normalised cell viability,[3],0.908 ± 0.2
same,normalised cell viability,[4],1.033 ± 0.0058
same,normalised cell viability,[5],1.023 ± 0.0058
same,normalised cell viability,[6],1.05 ± 0.035
CC(Cc1ccccc1)Nc1ncnc2c1ncn2C1OC(CO)C(O)C1O (stereo not drawn) [R(-)-N6-(2-Phenylisopropyl)adenosine],normalised cell viability,[1],0.998 ± 0.002
same,normalised cell viability,[2],1.01 ± 0.018
same,normalised cell viability,[3],0.9997 ± 0.0096
same,normalised cell viability,[4],1.03 ± 0.031
same,normalised cell viability,[5],1.013 ± 0.0058
same,normalised cell viability,[6],1.02 ± 0.017
CC(=O)NC(C(=O)O)C(C)(C)SN=O (configuration not stated) [S-Nitroso-N-acetylpenicillamine],normalised cell viability,[1],0.998 ± 0.014
same,normalised cell viability,[2],1 ± 0.026
same,normalised cell viability,[3],1.01 ± 0.011
same,normalised cell viability,[4],0.987 ± 0.023
same,normalised cell viability,[5],0.9937 ± 0.0011
same,normalised cell viability,[6],0.9943 ± 0.0055
O=C1c2c(O)cc(O)cc2O[C@H](c2ccc(O)c(O)c2)[C@H]1O (racemic) [(±)-Taxifolin],normalised cell viability,[1],1.01 ± 0.013
same,normalised cell viability,[2],0.995 ± 0.0078
same,normalised cell viability,[3],1.02 ± 0.035
same,normalised cell viability,[4],1.01 ± 0.012
same,normalised cell viability,[5],1.017 ± 0.0058
same,normalised cell viability,[6],1.017 ± 0.0058
